Test results published in PubChem BioAssay (NCI).
Where “and” joins values, the source holds several entries; their conditions need not be identical. Equal entries are not always repeated. About 83,000 compounds went through this panel and 20% of them were active in at least one assay; those are over-represented in the sample as a whole.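 Note: values are percent growth. 100 is the growth of untreated cells, values between 100 and 0 indicate rising inhibition; between -100 and 0 indicates cell death.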 Calls of active or inactive are those of the source. How the source made its calls: active means growth percent below 10; inactive means the rest.

Key:
Assay in all cases: NCI-60 one-dose screen, 48 h (100 = growth as untreated, 0 = no growth, -100 = all killed)
Conditions in all cases: 10 µM unless noted
[1] = tested on: SK-MEL-2 melanoma
[2] = tested on: EKVX NSCLC
[3] = tested on: SN12C renal
[4] = tested on: UO-31 renal
[5] = tested on: TK-10 renal
[6] = tested on: ACHN renal
[7] = tested on: CAKI-1 renal
[8] = tested on: A498 renal
[9] = tested on: CCRF-CEM leukemia
[10] = tested on: MOLT-4 leukemia

CN1CCN(c2ccc(/C=C/C(=O)c3ccc(O)cc3)cc2)CC1
growth [1]: 102% (inactive) | growth [2]: 83.7% (inactive) | growth [3]: 94.1% (inactive) | growth [4]: 85.3% (inactive) | growth [5]: 122% (inactive) | growth [6]: 105% (inactive) | growth [7]: 98.9% (inactive) | growth [8]: 82.9% (inactive) | growth [9]: 102% (inactive) | growth [10]: 95% (inactive)

O=C(Oc1ccc(CO[N+](=O)[O-])cc1)c1ccccc1
growth [1]: -72.3% (active) | growth [2]: -99.9% (active) | growth [3]: -87.6% (active) | growth [4]: -90.4% (active) | growth [5]: -96.9% (active) | growth [6]: -84.7% (active) | growth [7]: -97% (active) | growth [8]: -71.5% (active) | growth [9]: -47.4% (active) | growth [10]: -50.1% (active)

Cc1c(O)c(O)cc2c3c(oc12)CC(c1ccc2c(c1)OCO2)CC3=O (stereo not given)
growth [1]: 83.8% (inactive) | growth [2]: 79% (inactive) | growth [3]: 94.9% (inactive) | growth [4]: 56% (inactive) | growth [5]: 115% (inactive) | growth [6]: 75.9% (inactive) | growth [7]: 98.6% (inactive) | growth [8]: 102% (inactive) | growth [9]: 69.3% (inactive) | growth [10]: 84.4% (inactive)

CC(C)(C)c1cc(C(C)(C)c2ccccc2)cc(Cc2cc(C(C)(C)c3ccccc3)cc(C(C)(C)C)c2O)c1O
growth [1]: 72.1% (inactive) | growth [2]: 110% (inactive) | growth [3]: 95.7% (inactive) | growth [4]: 80.9% (inactive) | growth [5]: 98.1% (inactive) | growth [6]: 102% (inactive) | growth [7]: 104% (inactive) | growth [8]: 125% (inactive) | growth [9]: 66.1% (inactive) | growth [10]: 54.4% (inactive)

Cc1ccc2c(c1)C(C)Cc1c(ncnc1-n1cnc3cc(C)ccc31)N2C (stereo not given)
growth [1]: -1.91% (active) | growth [2]: 47.2% (inactive) | growth [3]: 31.6% (inactive) | growth [4]: 31% (inactive) | growth [5]: 48.7% (inactive) | growth [6]: 26.6% (inactive) | growth [7]: 24.6% (inactive) | growth [8]: 12.2% (inactive) | growth [9]: 11.4% (inactive) | growth [10]: 12% (inactive)

c1ccc(-c2cc(-c3cc(-c4ccccc4)on3)no2)cc1
growth [1]: 20.5% (inactive) | growth [2]: 121% (inactive) | growth [3]: 92.9% (inactive) | growth [4]: 92.1% (inactive) | growth [5]: 104% (inactive) | growth [6]: -3.89% (active) | growth [7]: 35.5% (inactive) | growth [8]: 97.6% (inactive) | growth [9]: 81.9% (inactive) | growth [10]: 63.7% (inactive)

CCCCC#Cc1c(/C=C(\CCCC)SCC)n(C)c(=O)[nH]c1=O
growth [1]: 67.1% (inactive) | growth [2]: 104% (inactive) | growth [3]: 101% (inactive) | growth [4]: 90.9% (inactive) | growth [5]: 104% (inactive) | growth [6]: 101% (inactive) | growth [7]: 102% (inactive) | growth [8]: 72% (inactive) | growth [9]: 95% (inactive) | growth [10]: 62.1% (inactive)

CC(=O)OC[C@]12CCC(C)(C)C=C1[C@H]1CC[C@@H]3[C@@]4(C)CCCNC(C)(C)[C@@H]4CC[C@@]3(C)[C@]1(C)CC2
growth [1]: 90.7% (inactive) | growth [2]: 89.5% (inactive) | growth [3]: 68.8% (inactive) | growth [4]: 91.5% (inactive) | growth [5]: 94.9% (inactive) | growth [6]: 99.3% (inactive) | growth [7]: 88.9% (inactive) | growth [8]: 97.9% (inactive) | growth [9]: 39.3% (inactive) | growth [10]: 38.8% (inactive)

O=C1CCc2c(sc3[nH]c(=S)n(Cc4ccc(Cl)cc4)c(=O)c23)C1
growth [1]: -20.9% (active) | growth [2]: -2.48% (active) | growth [3]: 5.94% (active) | growth [4]: -6.54% (active) | growth [5]: 15.3% (inactive) | growth [6]: 6.08% (active) | growth [7]: 3.79% (active) | growth [8]: -2.71% (active) | growth [9]: -9.46% (active) | growth [10]: 18% (inactive)

CCN(C(=O)N1CCN(c2cc3c(cc2F)c(=O)c(C(=O)O)cn3C2CC2)CC1)c1nc(-c2ccccc2)cs1
growth [1]: 45.9% (inactive) | growth [2]: 31% (inactive) | growth [3]: 5.8% (active) | growth [4]: 1.81% (active) | growth [5]: 40.9% (inactive) | growth [6]: 8.64% (active) | growth [7]: 29.4% (inactive) | growth [8]: 5.67% (active) | growth [9]: 18.1% (inactive) | growth [10]: 14.7% (inactive)

COC(=O)c1[nH]nc(OC)c1C1(C(C#N)c2nc3ccccc3s2)CCCc2ccccc21 (stereo not given)
growth [1]: 88.7% (inactive) | growth [2]: 88.5% (inactive) | growth [3]: 86% (inactive) | growth [4]: 72.4% (inactive) | growth [5]: 139% (inactive) | growth [6]: 89.1% (inactive) | growth [7]: 94.5% (inactive) | growth [8]: 109% (inactive) | growth [9]: 96.5% (inactive) | growth [10]: 102% (inactive)

C=C1C(=O)O[C@@H]2[C@H]3[C@H](COC(C)=O)[C@@H](OC(C)=O)C[C@H]3C(=C)[C@@H](O)C[C@@H]12
growth [1]: 88% (inactive) | growth [2]: 110% (inactive) | growth [3]: 92.9% (inactive) | growth [4]: 87.9% (inactive) | growth [5]: 82.4% (inactive) | growth [6]: 85.9% (inactive) | growth [7]: 87.8% (inactive) | growth [8]: 121% (inactive) | growth [9]: 61.8% (inactive) | growth [10]: 89.8% (inactive)

CC1(C)C(N)=Nc2cc(OCCCN3Cc4ccc(OCCc5cn(CC(=O)N6CCC(CCN7CCCC7)CC6)nn5)cc4C3)c(OCC3CC3)cc21
growth [1]: 109% (inactive) | growth [2]: 101% (inactive) | growth [3]: 96.1% (inactive) | growth [4]: 90.8% (inactive) | growth [5]: 100% (inactive) | growth [6]: 103% (inactive) | growth [7]: 91.2% (inactive) | growth [8]: 104% (inactive) | growth [9]: 96.2% (inactive) | growth [10]: 99.9% (inactive)

COc1ccc(-c2c[nH]c(C(=O)O)c2-c2cc(OC)c(OC)c(OC)c2)cc1
growth [1]: 49.2% (inactive) | growth [2]: 63.3% (inactive) | growth [3]: 43.9% (inactive) | growth [4]: 31.9% (inactive) | growth [5]: 63.3% (inactive) | growth [6]: 38.4% (inactive) | growth [7]: 29.8% (inactive) | growth [8]: -14.5% (active) | growth [9]: 42.2% (inactive) | growth [10]: 56.4% (inactive)

CCN1C(=O)N(c2ccccc2)C2NC(=S)N(/N=C/C=C/c3ccccc3)C21 (stereo not given)
growth [1]: 16.8% (inactive) | growth [2]: 23.2% (inactive) | growth [3]: 19.8% (inactive) | growth [4]: 35.5% (inactive) | growth [5]: 50.1% (inactive) | growth [6]: 21.7% (inactive) | growth [7]: 29.6% (inactive) | growth [8]: 6.81% (active) | growth [9]: 3.8% (active) | growth [10]: 8.35% (active)

COc1ccc(NC(=O)Nc2ccccc2CNc2nc(Nc3ccc(OCCN4CCCC4)cc3)ncc2Cl)cc1
growth [1]: -20.2% (active) | growth [2]: 55.4% (inactive) | growth [3]: -44.2% (active) | growth [4]: -86% (active) | growth [5]: 1.49% (active) | growth [6]: -94.7% (active) | growth [7]: -79.1% (active) | growth [8]: 51.9% (inactive) | growth [9]: 1.9% (active) | growth [10]: 1.79% (active)

CCOC(=O)C(=CCC(C)C)C(=O)OCC
growth [1]: 113% (inactive) | growth [2]: 112% (inactive) | growth [3]: 90.5% (inactive) | growth [4]: 78.5% (inactive) | growth [5]: 121% (inactive) | growth [6]: 103% (inactive) | growth [7]: 99.4% (inactive) | growth [8]: 76.2% (inactive) | growth [9]: 108% (inactive) | growth [10]: 98.1% (inactive)

COC1=CC(=O)C(OC)=C(O)C1=O
growth [1]: 105% (inactive) | growth [2]: 98.1% (inactive) | growth [3]: 98.2% (inactive) | growth [4]: 93.1% (inactive) | growth [5]: 105% (inactive) | growth [6]: 98.2% (inactive) | growth [7]: 93.9% (inactive) | growth [8]: 106% (inactive) | growth [9]: 108% (inactive) | growth [10]: 107% (inactive)

Cc1ccc(-c2nc(SCC(=O)c3ccc(C#N)cc3)[nH]c(=O)c2C#N)cc1
growth [1]: 104% (inactive) | growth [2]: 113% (inactive) | growth [3]: 108% (inactive) | growth [4]: 76.7% (inactive) | growth [5]: 99.7% (inactive) | growth [6]: 96.1% (inactive) | growth [7]: 93.4% (inactive) | growth [8]: 105% (inactive) | growth [9]: 114% (inactive) | growth [10]: 110% (inactive)

COc1ccccc1/C=C1\COc2ccc(O)cc2C1=O
growth [1]: 93.5% (inactive) | growth [2]: 102% (inactive) | growth [3]: 72% (inactive) | growth [4]: 74.6% (inactive) | growth [5]: 93.3% (inactive) | growth [6]: 57.8% (inactive) | growth [7]: 68.1% (inactive) | growth [8]: 109% (inactive) | growth [9]: 6.4% (active) | growth [10]: 21% (inactive)

CCOc1ccc(N2C(N)=NC(N)=NC2(C)C)cc1
growth [1]: -0.847% (active) and 107% (inactive) | growth [2]: 93.9% (inactive) | growth [3]: 32.2% (inactive) and 96.9% (inactive) | growth [4]: 42% (inactive) and 96.6% (inactive) | growth [5]: 40.9% (inactive) | growth [6]: 44.6% (inactive) and 102% (inactive) | growth [7]: 13.3% (inactive) and 98.4% (inactive) | growth [8]: -5.18% (active) and 72.7% (inactive) | growth [9]: 9.4% (active) and 79.8% (inactive) | growth [10]: 39.2% (inactive) and 81.5% (inactive)

CC(Sc1ccccc1)C(=O)O (stereo not given)
growth [1]: 116% (inactive) | growth [2]: 94.2% (inactive) | growth [3]: 103% (inactive) | growth [4]: 94.9% (inactive) | growth [5]: 102% (inactive) | growth [6]: 104% (inactive) | growth [7]: 76.5% (inactive) | growth [8]: 88.7% (inactive) | growth [9]: 93.9% (inactive) | growth [10]: 141% (inactive)

CSc1nnc(-c2cc3c([nH]c4ccccc43)c(-c3cccc(O)c3)n2)n1-c1ccc(C)cc1
growth [1]: -13.6% (active) | growth [2]: 70.4% (inactive) | growth [3]: 62.7% (inactive) | growth [4]: 41.5% (inactive) | growth [5]: 35.5% (inactive) | growth [6]: 32.3% (inactive) | growth [7]: 48.3% (inactive) | growth [8]: 30.6% (inactive) | growth [9]: 12.2% (inactive) | growth [10]: 17.4% (inactive)

COc1ccccc1/C=C1\COc2ccc(O)c(O)c2C1=O
growth [1]: 58.5% (inactive) | growth [2]: 71.6% (inactive) | growth [3]: -11% (active) | growth [4]: -68.6% (active) | growth [5]: 35.2% (inactive) | growth [6]: 1.49% (active) | growth [7]: 31.9% (inactive) | growth [8]: 109% (inactive) | growth [9]: 2.74% (active) | growth [10]: -1.1% (active)

COc1ccc(-c2cc(-c3cccc(Cl)c3)c(C#N)c(=O)[nH]2)c(OC)c1
growth [1]: 105% (inactive) | growth [2]: 95.2% (inactive) | growth [3]: 97.1% (inactive) | growth [4]: 85.3% (inactive) | growth [5]: 103% (inactive) | growth [6]: 97.2% (inactive) | growth [7]: 90.9% (inactive) | growth [8]: 68.2% (inactive) | growth [9]: -2.24% (active) | growth [10]: 103% (inactive)
